Compounds without any hit were thinned out: in the full panel of roughly 83,000, 20% have a hit.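 Growth was measured after 48 h exposure to one concentration of compound in 96-well plates. Values under 10 count as active.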 Values without a mark were called inactive. Activity calls are given as the source filed them.

Among the test systems are SK-MEL-2 melanoma; EKVX NSCLC; SN12C renal; UO-31 renal; TK-10 renal; ACHN renal; CAKI-1 renal; A498 renal; CCRF-CEM leukemia; MOLT-4 leukemia; SR leukemia; RPMI-8226 leukemia; OVCAR-8 ovarian; OVCAR-5 ovarian; OVCAR-4 ovarian; SK-OV-3 ovarian; IGROV1 ovarian; HS 578T breast; NCI/ADR-RES ovarian; OVCAR-3 ovarian.
What all share (assay): NCI-60 one-dose screen, 48 h (100 = growth as untreated, 0 = no growth, -100 = all killed)
Conditions in all cases: 10 µM unless noted

`COc1cccc(-c2cc(-c3cccs3)c(C#N)c(=O)[nH]2)c1`: the growth in the test with SK-MEL-2 melanoma is 107%; in the test on EKVX NSCLC, 106%; in the test on SN12C renal, 103%; in the test on UO-31 renal, 89.4%; with TK-10 renal it was 122%; with ACHN renal, 102%. The growth in the test with CAKI-1 renal was 96.8%; with A498 renal, 100%; in the test with CCRF-CEM leukemia, 100%; in the test with MOLT-4 leukemia it was 107%; with SR leukemia it was 105%; in the test on RPMI-8226 leukemia it was 98.3%. The growth in the test with OVCAR-8 ovarian was 100%; with OVCAR-5 ovarian it was 113%; with OVCAR-4 ovarian it was 104%; in the test with SK-OV-3 ovarian, 113%; in the test on IGROV1 ovarian, 108%; with HS 578T breast, 96.4%. Besides, the growth with NCI/ADR-RES ovarian was 116%.
For the compound `CC(C)(C)OC(=O)N1CCCN(CCNc2nccc(-c3c(-c4cccc(O)c4)nc4sccn34)n2)S1(=O)=O`, the growth in the test on SK-MEL-2 melanoma was 103%; in the test on EKVX NSCLC it was 112%; with SN12C renal, 82.7%; in the test with UO-31 renal it was 74.5%; with TK-10 renal, 121%; in the test with ACHN renal it was 66.6%. The growth in the test on CAKI-1 renal is 49.4%; with A498 renal it was 127%; with CCRF-CEM leukemia, 75.8%; with MOLT-4 leukemia, 90.8%; in the test with SR leukemia, 77.3%; in the test on RPMI-8226 leukemia, 96.8%. Also, the growth with OVCAR-8 ovarian is 96.8%; in the test with OVCAR-5 ovarian it was 114%; in the test with OVCAR-4 ovarian, 108%; in the test on SK-OV-3 ovarian, 69.5%; with OVCAR-3 ovarian, 119%; with HS 578T breast, 109%. Moreover, the growth with NCI/ADR-RES ovarian is 99%.
`COc1ccc(/C=C/C(=O)CCC(=O)O)cc1OC`: the growth with SK-MEL-2 melanoma was 97.5%; in the test with EKVX NSCLC, 109%; in the test on SN12C renal, 101%; in the test with UO-31 renal, 83.3%; in the test on TK-10 renal it was 104%; in the test with ACHN renal, 108%. In addition, the growth in the test on CAKI-1 renal was 95.5%; in the test with A498 renal it was 121%; in the test on CCRF-CEM leukemia, 95.6%; in the test with MOLT-4 leukemia it was 102%; in the test on SR leukemia, 98.5%; with RPMI-8226 leukemia it was 105%. Also, the growth in the test with OVCAR-8 ovarian was 109%; in the test on OVCAR-5 ovarian it was 95.4%; in the test with OVCAR-4 ovarian, 99%; in the test with SK-OV-3 ovarian, 91%; in the test with OVCAR-3 ovarian, 109%; in the test on HS 578T breast, 105%. Further, in the test with NCI/ADR-RES ovarian, the growth was 111%.
In the case of `COc1cc(C2CC(c3cccc(Nc4ccnc5cc(Cl)ccc45)c3)=NN2C=O)cc(OC)c1OC` (configuration not stated), the growth in the test with SK-MEL-2 melanoma is -18.1% (active); in the test with EKVX NSCLC, 32%; with SN12C renal, 19.7%; with UO-31 renal, 2.53% (active); in the test on TK-10 renal, 2.13% (active); with ACHN renal, -6.99% (active). Moreover, the growth in the test with CAKI-1 renal is -31.1% (active); with A498 renal, -16.4% (active); with CCRF-CEM leukemia it was 2.72% (active); in the test on MOLT-4 leukemia, 9.97% (active); in the test with SR leukemia, 4.97% (active); in the test with RPMI-8226 leukemia it was 21%. The growth in the test on OVCAR-8 ovarian was 23.2%; in the test with OVCAR-5 ovarian it was 41.6%; in the test with OVCAR-4 ovarian it was -16.7% (active); in the test on SK-OV-3 ovarian, 0.586% (active); in the test on OVCAR-3 ovarian, -81.2% (active); in the test with HS 578T breast, -20.1% (active). Moreover, the growth with NCI/ADR-RES ovarian is 5.17% (active).
For the compound `CCOC(=O)N1C2CCC(C2)N1C(=O)OCC`, the growth in the test with SK-MEL-2 melanoma was 99%; with EKVX NSCLC, 113%; in the test with SN12C renal, 105%; in the test on UO-31 renal it was 95.6%; in the test on TK-10 renal, 94.7%; with ACHN renal it was 106%. In addition, the growth was 106% with CAKI-1 renal; 115% with A498 renal; 100% in the test on CCRF-CEM leukemia; 93% in the test with MOLT-4 leukemia; 101% with SR leukemia; 101% in the test on RPMI-8226 leukemia. The growth in the test with OVCAR-8 ovarian is 101%; with OVCAR-5 ovarian, 100%; in the test with OVCAR-4 ovarian it was 95.3%; with SK-OV-3 ovarian it was 104%; in the test on OVCAR-3 ovarian, 113%; in the test on HS 578T breast it was 111%.
In the case of `CCN(CC)CCCC(C)Nc1ccnc2ccc(Oc3ccccc3)cc12` (configuration not stated), the growth was 112% in the test on SK-MEL-2 melanoma; 85.5% in the test on EKVX NSCLC; 79.1% in the test with SN12C renal; 68.5% with UO-31 renal; 93.5% in the test on TK-10 renal; 67.1% in the test with ACHN renal. The growth in the test with CAKI-1 renal was 79%; in the test on A498 renal it was 48.4%; in the test with CCRF-CEM leukemia it was 72.5%; in the test on MOLT-4 leukemia, 62.6%; with SR leukemia it was 14.6%; in the test with RPMI-8226 leukemia it was 76.7%. Also, the growth is 76.7% in the test on OVCAR-8 ovarian; 88.6% in the test with OVCAR-5 ovarian; 66.6% in the test on OVCAR-4 ovarian; 114% in the test with SK-OV-3 ovarian; 77% in the test with IGROV1 ovarian; 82% in the test with HS 578T breast. Moreover, the growth in the test on NCI/ADR-RES ovarian was 92.8%.
On to `CC(C)N(C(=S)SSC(=S)N(C(C)C)C(C)C)C(C)C`, for which the growth with SK-MEL-2 melanoma is 109%; with EKVX NSCLC, 110%; in the test on SN12C renal it was 101%; in the test with UO-31 renal, 80.3%; in the test on TK-10 renal, 100%; with ACHN renal, 98.2%. Moreover, the growth was 85.8% in the test on CAKI-1 renal; 97.8% in the test on A498 renal; 87.5% in the test on CCRF-CEM leukemia; 105% with MOLT-4 leukemia; 105% in the test with SR leukemia; 87.2% in the test on RPMI-8226 leukemia. Also, the growth was 111% in the test on OVCAR-8 ovarian; 107% in the test on OVCAR-5 ovarian; 78.7% in the test with OVCAR-4 ovarian; 112% in the test with SK-OV-3 ovarian; 108% with OVCAR-3 ovarian; 106% in the test with HS 578T breast. The growth with NCI/ADR-RES ovarian is 104%.
As to `O=C(/C=C/c1ccc(F)cc1)N1CCN(C(=O)/C=C/c2ccc(C(F)(F)F)cc2)CC1`, the growth in the test on SK-MEL-2 melanoma was 118%; in the test on EKVX NSCLC it was 93.1%; in the test with SN12C renal, 106%; with UO-31 renal, 89.7%; in the test on TK-10 renal, 105%; in the test on ACHN renal it was 115%. Moreover, the growth in the test with CAKI-1 renal was 97.3%; with A498 renal, 130%; in the test on CCRF-CEM leukemia, 103%; in the test with MOLT-4 leukemia it was 115%; in the test with SR leukemia it was 114%; with RPMI-8226 leukemia it was 124%. In addition, the growth in the test on OVCAR-8 ovarian is 105%; with OVCAR-5 ovarian it was 109%; in the test on OVCAR-4 ovarian it was 116%; in the test on SK-OV-3 ovarian, 118%; in the test on IGROV1 ovarian it was 122%; in the test with OVCAR-3 ovarian it was 113%. The growth in the test with HS 578T breast was 123%; with NCI/ADR-RES ovarian, 113%.

These data come from PubChem BioAssay (NCI).
